Laboratory results as given in publication PMC5540273 (PLoS ONE, 2017).

Legend:
[1] = system: CAMK1D
[2] = system: CAMK1
[3] = system: CAMK2G
[4] = system: CAMKK1
[5] = system: T1, CDC2L1
T1 construct: gene CDK11B

[6] = system: CDK9
[7] = system: CDC2L2
[8] = system: CDK2
[9] = system: CDK5
[10] = system: CDK7
[11] = system: CDK8
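Also: kd values determined as follow-up on hits from a single-replicate KINOMEscan panel screen.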

O=C1NC(=O)C(c2ccc(Cl)cc2)=C1Nc1ccc(O)cc1 [SB-340867]
Kd [1]: > 10 µM | Kd [2]: > 10 µM

COc1cccc(CNC(=O)NC2CCN(c3ccnc(Nc4ccc(F)cc4)n3)C2)c1 (centres unmarked) [GSK1379723]
Kd [3]: > 10 µM

CN1c2ccc(-c3ccc(C(N)=O)cc3)cc2-c2[nH]ncc2S1(=O)=O
Kd [4]: > 10 µM

Cc1nccc(-c2c(-c3ccc(F)cc3)ncn2CCCN2CCOCC2)n1.Cl [SB-282975]
Kd [5]: > 10 µM | Kd [6]: > 10 µM

Cc1c(Cn2c3ccccc3n3c(=O)cc(N4CCOCC4)nc23)cccc1C(F)(F)F [GSK2306394]
Kd [5]: > 10 µM | Kd [6]: > 10 µM

CC(=O)c1c(C)c2cnc(Nc3ccn(C)n3)nc2n(C2CCCC2)c1=O
Kd [7]: > 10 µM

COC(=O)C(NC(=O)NC1CCN(c2ccnc(Nc3ccc(F)cc3)n2)C1)c1ccccc1 (centres unmarked) [GSK1379712]
Kd [8]: > 10 µM

Cc1ccc(-c2nc(Nc3ccncc3)c3ccccc3n2)s1 [GSK189015]
Kd [9]: > 10 µM

O=C(Nc1n[nH]c2nc(-c3ccco3)c(Br)cc12)C1CCN(Cc2ccccc2)C1.O=C(O)[C@H](O)[C@@H](O)C(=O)O (centres unmarked) [SB-742034]
Kd [10]: 1.1 µM

Nc1cccc(-c2ccc3c(N)n[nH]c3c2)n1 [GSK2192730]
Kd [10]: > 10 µM

Cc1cnc(N)c(/C=C/c2cncc(C(=O)NCCc3ccc(Cl)cc3Cl)c2)c1.Cl [GSK190937]
Kd [11]: 1.1 µM
